Source: PubChem (National Center for Advancing Translational Sciences (NCATS))
IMPase inh: qHTS Assay for Identifying the Cell-Membrane Permeable IMPase Inhibitors | 120,000 tested, under 10 active | CHO-M1 cells, IP1 accumulation, HTRF TR-FRET ratio | Inositol monophosphatase 1 (Rattus norvegicus), P97697 | inhibition (IP1 accumulation), % at 46.1 µM; active means well fitted curve in the direction sought with a large enough effect in the signal ratio, not every such curve was filed as active; inconclusive means small, poorly fitted or top-dose-only effect, or a change in a side signal; inactive means no such curve, though single readings can be large or run the other way; the % refers to the signal ratio;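 further: cells stimulated with carbachol in lithium chloride buffer; plate controls were DMSO basal wells for no effect and reference inhibitor wells for full effect; higher means more IMPase inhibition seen as more IP1 and lower FRET ratio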
Target sequence (P97697 whole entry, looked up): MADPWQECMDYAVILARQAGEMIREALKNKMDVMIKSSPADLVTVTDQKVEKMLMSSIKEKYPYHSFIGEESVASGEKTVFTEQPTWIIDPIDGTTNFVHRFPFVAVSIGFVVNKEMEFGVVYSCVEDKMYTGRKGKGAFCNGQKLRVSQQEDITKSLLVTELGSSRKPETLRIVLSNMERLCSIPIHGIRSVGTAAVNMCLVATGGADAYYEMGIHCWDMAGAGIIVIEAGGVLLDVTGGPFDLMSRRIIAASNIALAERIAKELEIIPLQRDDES
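CHO-M1 cells (CHO stably expressing M1 receptor), compound up to 46 uM final, stimulated with carbachol (50 uM as added) in buffer with 50mM LiCl, pH 7.4, 30 min at 37C. Cytosolic IP1 read by TR-FRET; AC50 from Hill fits.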
PNC assembly inh: High Content Assay for Compounds that inhibit the Assembly of the Perinucleolar Compartment; PC3M PTB-GFP, PNC prevalence imaging, 16 h; stronger effect = lower value; activity change (PNC), negative = inhibition, % at 10 µM; 140,000 compounds, 3.1% hits; AID 2417, 2010;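 active means readout at or below -70, meaning at least 70% loss of cells showing the perinucleolar compartment, a nuclear body marking cancer cells; inconclusive means readout between -30 and a set limit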;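 further: plate controls were DMSO wells for no effect and camptothecin positive control wells for full effect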
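Compounds are pinned in duplicate onto adhered PC3M cells stably expressing GFP-tagged PTB and incubated 16 h at 37 C. Cells are then fixed, nuclei stained with Hoechst, and PNC-positive cells counted.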
Luc counter: Counterscreen for Luciferase (Kinase-Glo TM) Inhibition. AID 1379, 2008. Kinase-Glo luciferase, ATP luminescence, 8 min. 200,000 compounds, 0.28% hits. Luciferin 4-monooxygenase (Photuris pensylvanica), Q27757. Potency, µM (highest dose often 38.3 µM), for the others: top-dose activity change, negative = inhibition, hits mostly inhibitors; active means well fitted inhibition curve with a large enough effect; inconclusive means small, poorly fitted or top-dose-only effect; further: potency means the concentration at half of the fitted maximal effect; nearly all actives have a fitted effect of over 60% in size
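Inhibition of Kinase-Glo luciferase light generation was assessed at 10 uM ATP in pH 7.2 imidazole buffer, with luminescence measured after eight minutes at ambient temperature.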
ALDH1A1 block: qHTS Assay for Inhibitors of Aldehyde Dehydrogenase 1 (ALDH1A1); Aldehyde dehydrogenase 1A1 (Homo sapiens), P00352; Purified ALDH1A1, NADH fluorescence, propionaldehyde substrate; Potency, µM (doses to about 75.3 µM), without a hit: at the highest dose activity, negative = inhibition, most hits filed as inhibitors; 220,000 compounds, 7.3% hits;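 further: potency means the concentration at half of the fitted maximal effect; plate controls were no enzyme wells and a reference inhibitor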
LMNA splice mod: qHTS Assay for Modulators of Lamin A Splicing. 200,000 compounds, 0.01% hits. Potency, µM (series often up to 46.1 µM), for inactives: at the highest dose ratio change, negative = inhibition, actives largely listed as inhibitors. HeLa LMNA splicing GFP/RFP minigene ratio, 48 h; active means well fitted inhibition curve with a large enough effect in the signal ratio, with a control signal flat, not every such curve was filed as active; inconclusive means small, poorly fitted or top-dose-only effect, or effect the other way, or a change in a side signal; the % refers to the signal ratio; further: potency means the concentration at half of the fitted maximal effect
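S3 HeLa stable clones carrying a lamin A-EGFP splicing minigene plus DsRed2 were seeded at 600 cells/well in Opti-MEM with 2% FBS, pin-dosed and incubated 48 h at 37°C. Acumen cytometry (488 nm) gave the GFP/RFP total-intensity ratio.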
HPGD block: qHTS Assay for Inhibitors of HPGD (15-Hydroxyprostaglandin Dehydrogenase). 15-hydroxyprostaglandin dehydrogenase [NAD(+)] (Homo sapiens), P15428. purified HPGD, NADH fluorescence kinetic, PGE2 substrate. Potency, µM, without a hit: at the highest dose activity change, negative = inhibition, usual class: inhibitors. 150,000 compounds, 4.3% hits; further: potency means the concentration at half of the fitted maximal effect
Target sequence (P15428 whole entry, looked up): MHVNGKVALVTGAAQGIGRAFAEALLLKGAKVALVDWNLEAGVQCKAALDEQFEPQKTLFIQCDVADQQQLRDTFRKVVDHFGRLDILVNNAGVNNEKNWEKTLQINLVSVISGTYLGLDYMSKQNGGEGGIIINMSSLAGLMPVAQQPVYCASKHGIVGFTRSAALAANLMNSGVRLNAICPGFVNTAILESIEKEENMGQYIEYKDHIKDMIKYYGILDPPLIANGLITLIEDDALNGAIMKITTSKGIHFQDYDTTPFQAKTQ
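20 nM HPGD preincubated 15 min at room temperature with compound in 50 mM Tris-HCl pH 8, 0.01% Tween 20. Started with 1 mM NAD+ and 30 uM prostaglandin E2; NADH fluorescence (360/450 nm) read 5 times over 30-s intervals, last minus first.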
* marks the source's active call; other numbers are inactive results; ! = not confirmed by another sample; [ ] = dose if it differs, or a comment. Compounds with a hit are over-represented: about 10% of the library has one in this group of screens. Unless noted, the call rests on the fitted dose curve; in most records, active means well fitted inhibition curve with a large enough effect (not every such curve was filed as active); inconclusive means small, poorly fitted or top-dose-only effect, or another doubt; inactive means no such curve, though single readings can be large or run the other way. Unless noted, on the % scale 0 is the no-effect control and ±100 the full control effect.

`O=C(NCc1cccs1)c1nc2c(nnn2Cc2ccccc2Cl)c(=O)[nH]1` gave PNC assembly inh -19, Luc counter 0%, ALDH1A1 block -1%, LMNA splice mod inconclusive and HPGD block 6.3µM*.
Screening O=C(CCNc1cc(Cl)cc(Cl)c1)c1cccs1 returned IMPase inh 12, PNC assembly inh 15, Luc counter 0%, ALDH1A1 block 1.6µM*, LMNA splice mod inconclusive and HPGD block -25%.
`CC(C)CN1C(=O)CC(Sc2ccccc2C(=O)O)C1=O` (centres undefined) gave IMPase inh -5, PNC assembly inh inconclusive, Luc counter -5%, ALDH1A1 block 18µM*, LMNA splice mod -1% and HPGD block -4%.
CCC(=S)/C=C1\Sc2ccc3ccccc3c2N1CCCS(=O)(=O)O was read as IMPase inh 2, PNC assembly inh inconclusive, Luc counter -8%, ALDH1A1 block -3%, LMNA splice mod 16% and HPGD block 32µM*.
Screening c1ccc2c(c1)ncn2CCCCOc1ccc2c(c1)CCC2 returned IMPase inh 9, PNC assembly inh 50, Luc counter -1%, ALDH1A1 block 14µM*, LMNA splice mod inconclusive and HPGD block inconclusive.
`COc1ccc(CCN2C(=O)CC(N3CCN(c4ccccn4)CC3)C2=O)cc1OC` (centres undefined) gave IMPase inh 7, PNC assembly inh 12, Luc counter 4%, ALDH1A1 block 25µM*, LMNA splice mod 2% and HPGD block -12%.
Cc1ccc(NC(=O)C(=O)NNC(=O)c2cccs2)cc1 was read as Luc counter -2%, ALDH1A1 block 10% and LMNA splice mod 6%[9.22 µM].
`O=C1NCCCc2c1oc1cc(Br)c(O)c(Br)c21` gave IMPase inh -4, PNC assembly inh -17, Luc counter 4%, ALDH1A1 block 4µM*, LMNA splice mod inconclusive and HPGD block -23%.
`COCCn1c(=O)c(-c2ccc(F)cc2)nc2cnc(N3CCOCC3)nc21` gave ALDH1A1 block inconclusive and LMNA splice mod -6%.
`Cc1ccc(S(=O)(=O)Cc2sc3ccccc3[n+]2C)cc1` gave IMPase inh 8, PNC assembly inh 26, Luc counter -3%, ALDH1A1 block inconclusive, LMNA splice mod 9% and HPGD block 22µM*.
Screening Cc1ccc(-n2c(C)cc3c2CC(C)(C)CC3=O)cc1C returned IMPase inh 2, PNC assembly inh -85*, Luc counter -2%, ALDH1A1 block inconclusive, LMNA splice mod 4% and HPGD block -4%.
Screening COc1ccccc1CNC(=O)c1ccc(S(=O)(=O)N2CCCC2)cc1 returned IMPase inh 7, PNC assembly inh -28, ALDH1A1 block inconclusive and LMNA splice mod inconclusive.
COc1ccc(C)cc1NS(=O)(=O)c1c(C(=O)N2CCCCCC2)c(C)n(C)c1C was read as LMNA splice mod -7%[46 µM].
Screening CCc1ccc(-n2cccc2/C=C2/C(=N)N3C(=NC2=O)SN=C3S(C)(=O)=O)cc1 returned Luc counter 5%, ALDH1A1 block inconclusive and LMNA splice mod 20%[9.22 µM].
Screening COc1ccc(S(=O)(=O)NCC(c2ccco2)N2CCN(c3ccccc3F)CC2)cc1OC (centres undefined) returned LMNA splice mod -11%[46 µM].
`CCc1c(C)sc(NC(=O)c2noc(C)c2[N+](=O)[O-])c1C#N` gave Luc counter 2%, ALDH1A1 block 18µM* and LMNA splice mod -6%[46 µM].
For COc1ccc(C(=O)NCC(=O)Nc2cccc(S(=O)(=O)NCc3ccco3)c2)cc1OC the results were Luc counter 2%, ALDH1A1 block 20µM* and LMNA splice mod 9%[46 µM].
Screening O=C(CSc1nc2c([nH]c3ccccc32)c(=O)n1-c1ccccc1)Nc1ccc(Cl)c(Cl)c1 returned LMNA splice mod 0%[46 µM].
For COc1ccc2c(c1OC)C(=O)N1N=C(c3ccc(Cl)cc3)CC21 (centres undefined) the results were IMPase inh 1, PNC assembly inh -93*, Luc counter -3%, ALDH1A1 block 11µM*, LMNA splice mod -15% and HPGD block -26%.
For COc1ccc(-c2nc3sc(CCNC(=O)c4ccco4)c(C)n3n2)cc1 the results were LMNA splice mod 0%[46 µM].
For COc1cc(NC(=O)CN2c3ccccc3S(=O)(=O)c3ccccc32)cc(OC)c1 the results were LMNA splice mod -3%[46 µM].
N#CC(C#N)=C1c2cc(S(N)(=O)=O)ccc2-c2ccc(S(N)(=O)=O)cc21 was read as Luc counter 0%, ALDH1A1 block 7.9µM* and LMNA splice mod -3%[46 µM].
CCCc1cc(=O)[nH]c(SCC(=O)C(C)(C)C)n1 was read as IMPase inh -7, PNC assembly inh -10, Luc counter 7%, ALDH1A1 block -12%, LMNA splice mod 1% and HPGD block -17%.
`O=C(NCc1cccs1)c1ccccc1F` gave IMPase inh 0, PNC assembly inh 23, Luc counter -2%, ALDH1A1 block -2%, LMNA splice mod 8% and HPGD block 20µM*.
COc1ccc(S(=O)(=O)Nc2cc3c(cc2NCc2ccccc2)n(C)c(=O)n3C)cc1OC was read as IMPase inh 5.
`Cc1cc(O)c2c(c1)C(=O)c1cccc(O)c1C2=O` gave IMPase inh -3, PNC assembly inh 14, Luc counter -1%, ALDH1A1 block 13µM*!, LMNA splice mod inconclusive and HPGD block -6%.
Screening CSc1ccccc1NC(=S)Nc1ccccc1C(F)(F)F returned IMPase inh 3, PNC assembly inh -4, Luc counter 0%, ALDH1A1 block 6%, LMNA splice mod 1% and HPGD block -1%.
